Drawing on PubChem BioAssay AID932 (The Scripps Research Institute Molecular Screening Center, 2007), this text covers activation (% of control) for 80 molecules.

SMILES strings stand for the structures. Hit rate of the full screen: of about 200,000 compounds, about 5,100 (2.5%) were called active.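 The calls were made as follows: active = activation above the screen-wide mean activation plus 3 SD (cut at about 130% in these data); inactive = the rest.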 Only a selection was taken, and actives are over-represented in it overall.

The test in a line: STAT1 signaling activators, primary screen, cell-based, HTS, luciferase reporter (AID 932).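 Also: raw ratio to IFN-gamma control signal so 100% means no change and 0% no light.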 The conditions noted are these: NIH 3T3 STAT1-luciferase reporter, IFN-gamma, luminescence; at 5.5 µM; hits give high values; 100% = IFN-gamma alone, no compound.
In the case of `CCc1ccc(NC(=O)CC2C(=O)NCCN2C(=S)Nc2ccccc2)cc1` (stereo not given), the activation (% of control) was 100% (inactive).

On to `Cc1c(C(=O)Nc2ccccc2)sc2nc3n(c(=O)c12)CCCCC3`, for which the activation (% of control) is 130% (active).

As to `CCC(=O)NC(=S)Nc1ccc(NC(=O)c2ccco2)c(Cl)c1`, the activation (% of control) is 109% (inactive).

As for `Cc1ccc(S(=O)(=O)N2CCOCC2)cc1C(=O)OC1CCCCC1=O` (stereo not given), the activation (% of control) is 97% (inactive).

Consider `O=C(Nc1cccc(C(F)(F)F)c1)c1ccc(N2CCNCC2)c([N+](=O)[O-])c1`, for which the activation (% of control) is 90.2% (inactive).

As for `O=C(/C=C/c1ccc(N2CCOCC2)cc1)c1ccccc1`, the activation (% of control) was 129% (active).

With `Cc1nn(C)c(C)c1CN(C(=O)CCc1nnc(Cc2c[nH]c3ccccc23)o1)C(C)C`, the activation (% of control) is 99.9% (inactive).

In the case of `COCC(=O)N=Nc1c(O)[nH]c2ccccc12`, the activation (% of control) is 110% (inactive).

As to `O=C(OCC(=O)N1CCCC1)c1ccco1`, the activation (% of control) was 104% (inactive).

Consider `CC(C)(C)NC(=O)Cn1nnc(-c2ccccc2Cl)n1`, for which the activation (% of control) is 142% (active).

Take `CC1CN(/C=C/C(=O)C(F)(F)F)CC(C)O1` (stereo not given): the activation (% of control) is 95.8% (inactive).

As to `COc1ccc(-n2c(C)cc(C(=O)CSc3nnc(-c4cccs4)o3)c2C)cc1`, the activation (% of control) is 85.5% (inactive).

`Cc1occc1C(=O)N1CCCc2ccccc21`: the activation (% of control) was 104% (inactive).

For the molecule `CN(C(=O)COc1ccccc1)c1nnc(-c2ccncc2)s1`, the activation (% of control) is 107% (inactive).

As to `CC(C)(C)c1ccc(/C=C/C(=O)Nc2ncccn2)cc1`, the activation (% of control) is 138% (active).

Regarding `CCOC(=O)c1oc2c(CN3CCN(CCO)CC3)c(O)c(CC)cc2c(=O)c1-c1nc2ccccc2s1`, the activation (% of control) was 104% (inactive).

In the case of `CC(=O)c1cnc(SCC(=O)O)nc1C`, the activation (% of control) was 108% (inactive).

As for `CC(NC(=O)COC(=O)c1ccc2c(c1)OCO2)c1ccccc1` (stereo not given), the activation (% of control) is 102% (inactive).

`CCN1CC(CN(C)Cc2nc(-c3ccc(Cl)cc3)no2)CC1=O` (stereo not given): the activation (% of control) was 96.3% (inactive).

On to `N/C(=N\OC(=O)c1cc(-c2ccccc2)nc2ccccc12)c1ccncc1`, for which the activation (% of control) was 99.8% (inactive).

As to `CCn1nnnc1SCC(=O)c1ccc(C)cc1C`, the activation (% of control) is 145% (active).

Turning to `Cc1cc(Br)ccc1NC(=O)C1CCCO1` (stereo not given), the activation (% of control) is 107% (inactive).

Consider `CC1CN(CCOc2ccccc2[N+](=O)[O-])CC(C)O1` (stereo not given), for which the activation (% of control) is 101% (inactive).

Consider `Cc1ccc(-n2[nH]c(C)c(/C=N/NC(=O)c3cccc([N+](=O)[O-])c3)c2=O)cc1C`, for which the activation (% of control) was 101% (inactive).

Take `CCCCn1c(=O)c(C(C)=O)c(O)c2ccccc21`: the activation (% of control) is 95.7% (inactive).

Consider `N/C(=N\OC(=O)CCC1CCCCC1)c1ccccn1`, for which the activation (% of control) is 130% (active).

Take `O=C(Cc1cccc2ccccc12)Nc1ccc2oc(-c3ccccc3)nc2c1`: the activation (% of control) was 102% (inactive).

For the molecule `CC(=O)Nc1ccc(CN2CCN(Cc3ccc(F)c(F)c3)C(CCO)C2)cc1` (stereo not given), the activation (% of control) is 100% (inactive).

`CN1CCN(C(=O)/C(=C\c2ccc3c(c2)OCO3)NC(=O)c2cccs2)CC1`: the activation (% of control) is 98.7% (inactive).

Turning to `COc1ccc(-n2ncc3c(N4CCc5ccccc54)ncnc32)cc1`, the activation (% of control) is 137% (active).

Turning to `CC(C)COC(=O)c1ccc(NC(=O)C2C3C=CC(C3)C2C(=O)O)cc1` (stereo not given), the activation (% of control) was 138% (active).

As to `CCC(=O)N1c2ccc(S(=O)(=O)CCC(=O)N3CCN(c4ccccc4)CC3)cc2CC1C` (stereo not given), the activation (% of control) was 101% (inactive).

On to `CC(C)(C)NC(=O)NC(=O)COC(=O)Cc1c(F)cccc1Cl`, for which the activation (% of control) is 113% (inactive).

On to `CC(=O)Nc1ccc(OCC(=O)NCc2ccc(C)cc2)cc1`, for which the activation (% of control) was 95.8% (inactive).

`O=C(O)c1ccc2c(c1)C(=O)N(c1ccc(/C=C/C(=O)c3ccccc3)cc1)C2=O`: the activation (% of control) is 99.8% (inactive).

Take `COc1ccc(NC(=O)CN2C(=O)C(c3ccccc3)=NC23CCCCCC3)cc1OC`: the activation (% of control) is 104% (inactive).

Take `COc1ccc(C(=O)NC2CCN(C(=S)Nc3ccccc3)CC2)cc1`: the activation (% of control) is 88.7% (inactive).

For the molecule `CCCC/C(C)=N/NC(=O)NC1CCCCC1`, the activation (% of control) is 102% (inactive).

For `O=C(CC12CC3CC(CC(C3)C1)C2)NCc1ccco1`, the activation (% of control) was 97.2% (inactive).

With `Cc1ccc(C(=O)COC(=O)c2cccc(N3C(=O)c4c(C)nc5ccccc5c4C3=O)c2)cc1C`, the activation (% of control) is 149% (active).

As to `Nc1nc(-c2sc3nc4c(cc3c2N)CCCC4)nc(N2CCOCC2)n1`, the activation (% of control) was 153% (active).

Take `O=C(Nc1ccc(Cl)cn1)c1cnn2cccnc12`: the activation (% of control) is 153% (active).

As for `CCOC(=O)c1cc(-c2ccc(F)cc2)n(CC(=O)NCc2ccccn2)c1C`, the activation (% of control) is 96.2% (inactive).

Regarding `CCC(=O)NC(=Nc1nc2ccccc2s1)NC(=O)CC`, the activation (% of control) was 180% (active).

As to `COC1=CCC2([N+](=O)[O-])CN(CC(=O)O)CC1([N+](=O)[O-])C2` (stereo not given), the activation (% of control) is 106% (inactive).

As for `C/C(=C/C(=O)N1CCN(C)CC1)C(=O)O`, the activation (% of control) is 88.6% (inactive).

As for `CCn1c(/C=C/Nc2ccccc2)[n+](CC)c2ccc(C(=O)OCC(F)(F)F)cc21`, the activation (% of control) was 88.3% (inactive).

`CS(=O)(=O)N(CC(=O)N1CCCC1)Cc1ccccc1`: the activation (% of control) was 98.3% (inactive).

Regarding `O=C(CSc1ccccc1)Nc1ccc(NC(=O)c2ccco2)cc1`, the activation (% of control) was 109% (inactive).

`CN(CC(=O)Nc1ccccc1[N+](=O)[O-])Cc1ccc(Br)cc1`: the activation (% of control) is 97.7% (inactive).

With `O=C(Nc1ccncc1)c1ccccc1[N+](=O)[O-]`, the activation (% of control) was 105% (inactive).

`Nc1ccc(-c2sc(N)nc2-c2ccccc2)cc1`: the activation (% of control) is 94.5% (inactive).

Turning to `CCC(C)(NC(=O)c1ccccn1)C(=O)NC1CCCCC1` (stereo not given), the activation (% of control) is 95.5% (inactive).

Consider `O=C(CSc1nnc(-c2ccco2)n1Cc1ccccc1)NC(=O)NCc1ccco1`, for which the activation (% of control) is 101% (inactive).

Turning to `CCC(C)(C)C1CCC(=NNC(=O)c2ccc(Br)o2)CC1` (stereo not given), the activation (% of control) is 129% (active).

As to `COc1ccc(CN2CCCC(CNC(=O)c3ccc(F)cc3)C2)cc1OC` (stereo not given), the activation (% of control) was 97.8% (inactive).

Turning to `CCOC(=O)N1CCC(NC(=O)c2ccc3nc(N4CCOCC4)sc3c2)CC1`, the activation (% of control) was 102% (inactive).

Turning to `CC(=O)Nc1cccc(-c2cnc3ccccc3n2)c1`, the activation (% of control) is 159% (active).

As to `CCN(CC(=O)NCc1cccs1)S(=O)(=O)c1ccc(NC(C)=O)cc1`, the activation (% of control) is 104% (inactive).

Regarding `C=CCn1c(COc2ccc(F)cc2)nnc1SCC(=O)Nc1cccc(S(N)(=O)=O)c1`, the activation (% of control) is 97.8% (inactive).

As for `CCOc1ccc(-c2nnc(-c3ccco3)o2)cc1`, the activation (% of control) was 93.5% (inactive).

With `Cc1cccc(C)c1NC(=O)C1CCCN1C(=O)OC(C)(C)C` (stereo not given), the activation (% of control) is 104% (inactive).

`Cc1ccc(/C=N/NC(=O)CSc2nc3ccccc3o2)cc1`: the activation (% of control) was 111% (inactive).

As to `O=C(/C=C/c1cnc2ccccc2n1)NC1CCCCCC1`, the activation (% of control) was 142% (active).

In the case of `C=CCN1C(=O)C(O)(CC(=O)c2ccccn2)c2ccccc21` (stereo not given), the activation (% of control) was 104% (inactive).

With `CC(/C=N/NC(=O)c1ccncc1)=C\c1ccco1`, the activation (% of control) is 98.5% (inactive).

As to `Cc1c(NC(=O)Nc2ccccc2)cccc1[N+](=O)[O-]`, the activation (% of control) is 83.6% (inactive).

Turning to `Cc1ccc(NC(=O)CCOc2ccccc2)cc1S(=O)(=O)Nc1ccccc1Cl`, the activation (% of control) is 98.8% (inactive).

Consider `COc1ccc(OC)c(Nc2nc(-c3ccc(O)c(O)c3)cs2)c1`, for which the activation (% of control) was 102% (inactive).

`CCNC(=O)CC1C(=O)N(c2ccc(OC)cc2)C(=S)N1CCc1ccncc1` (stereo not given): the activation (% of control) is 105% (inactive).

Turning to `Cc1ccc(C2=Nc3c(ccc4ccccc34)C(c3ccncc3)=NN2)cc1`, the activation (% of control) is 37.3% (inactive).

On to `C/C(=N/Nc1ccc(Cl)cc1)c1cnnc(-c2ccccc2)n1`, for which the activation (% of control) was 99.5% (inactive).

Regarding `COc1cccc(NCCC(=O)c2cccc([N+](=O)[O-])c2)c1`, the activation (% of control) is 116% (inactive).

For the molecule `O=C(Nc1ccc(C(=O)O)cc1)/C(=C/c1ccc([N+](=O)[O-])cc1)NC(=O)c1ccccc1`, the activation (% of control) was 94.6% (inactive).

On to `O=C(c1cccs1)n1nc(NCc2ccccc2)nc1NCc1ccccc1`, for which the activation (% of control) is 107% (inactive).

Turning to `N/C(=N\OC(=O)Cc1ccc([N+](=O)[O-])cc1)c1ccccn1`, the activation (% of control) was 139% (active).

For the molecule `COc1ccc(-n2c(C)nn(CC3CC3)c2=O)cc1`, the activation (% of control) was 97.8% (inactive).

Take `CCOC(=O)c1ccc(NC2Nc3cc(C)nn3S2)cc1` (stereo not given): the activation (% of control) was 102% (inactive).

As to `Cc1ccc(S(=O)(=O)NCCc2nnc3ccc(SCc4cccnc4)nn23)cc1`, the activation (% of control) was 99% (inactive).

For the molecule `Nc1nc(SCC(=O)NCCN2CCOCC2)nc2sc3c(c12)CCC3`, the activation (% of control) was 99.3% (inactive).
